# Assay results: PubChem BioAssay (NCATS)
# Results filed as inconclusive are left out. Active and inactive are the calls of the source. Unless noted, the call rests on the fitted dose curve; in most records, active means well fitted cell-killing curve with a large enough effect; inconclusive means small, poorly fitted or top-dose-only effect, or effect the other way; inactive means no such curve, though single readings can be large or run the other way.
# What was measured:
# [1] = Quantitative High-Throughput drug screen in 47 multiple myeloma cell lines against the NCATS MIPE library collection: L363_DSMZ cell viability assay (AID 1918984); further: nearly all actives have a fitted effect of over 40% in size
# Method in brief: (§1)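 qHTS format: cells plated (500/well), pin-dosed with MIPE 4.0 compounds, kept 48 h at 37 °C. Readout was CellTiter-Glo luminescence, median RLU.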
# [2] = Quantitative High-Throughput drug screen in 47 multiple myeloma cell lines against the NCATS MIPE library collection: KMS34_JCRB cell viability assay (AID 1918985); further: nearly all actives have a fitted effect of over 40% in size
# Method in brief: as §1
# [3] = Quantitative High-Throughput drug screen in 47 multiple myeloma cell lines against the NCATS MIPE library collection: OCIMY7_PLB cell viability assay (AID 1918987); further: nearly all actives have a fitted effect of over 65% in size
# Method in brief: as §1
# [4] = Quantitative High-Throughput drug screen in 47 multiple myeloma cell lines against the NCATS MIPE library collection: OCIMY5_PLB cell viability assay (AID 1918988); further: nearly all actives have a fitted effect of over 65% in size
# Method in brief: as §1
# [5] = Quantitative High-Throughput drug screen in 47 multiple myeloma cell lines against the NCATS MIPE library collection: OPM1_PLB cell viability assay (AID 1918989); further: nearly all actives have a fitted effect of over 40% in size
# Method in brief: as §1
# [6] = Quantitative High-Throughput drug screen in 47 multiple myeloma cell lines against the NCATS MIPE library collection: SKMM1_PLB cell viability assay (AID 1919863); conditions: SKMM1 myeloma viability, CellTiter-Glo ATP, 48 h; viability: stronger effect = lower value; further: nearly all actives have a fitted effect of over 35% in size
# Method in brief: as §1
# [7] = Quantitative High-Throughput drug screen in 47 multiple myeloma cell lines against the NCATS MIPE library collection: U266_ATCC cell viability assay (AID 1919864); further: nearly all actives have a fitted effect of over 35% in size
# Method in brief: as §1
# [8] = Quantitative High-Throughput drug screen in 47 multiple myeloma cell lines against the NCATS MIPE library collection: XG6_PLB cell viability assay (AID 1919865); further: nearly all actives have a fitted effect of over 40% in size
# Method in brief: as §1
# [9] = Quantitative High-Throughput drug screen in 47 multiple myeloma cell lines against the NCATS MIPE library collection: XG1_PLB cell viability assay (AID 1919866); further: nearly all actives have a fitted effect of over 35% in size
# Method in brief: as §1
# [10] = Quantitative High-Throughput drug screen in 47 multiple myeloma cell lines against the NCATS MIPE library collection: VP6_DJ cell viability assay (AID 1919867); further: nearly all actives have a fitted effect of over 40% in size
# Method in brief: as §1
# [11] = Quantitative High-Throughput drug screen in 47 multiple myeloma cell lines against the NCATS MIPE library collection: UTMC2_PLB cell viability assay (AID 1919868); conditions: CellTiter-Glo ATP luminescence, 48 h; viability (% of DMSO control): at 45.8 µM (top of the series) unless noted; further: nearly all actives have a fitted effect of over 55% in size
# Method in brief: as §1
# [12] = Quantitative High-Throughput drug screen in 47 multiple myeloma cell lines against the NCATS MIPE library collection: PE2_PLB cell viability assay (AID 1919869); further: nearly all actives have a fitted effect of over 35% in size
# Method in brief: as §1
# [13] = Quantitative High-Throughput drug screen in 47 multiple myeloma cell lines against the NCATS MIPE library collection: PCM6_Riken cell viability assay (AID 1919870); further: nearly all actives have a fitted effect of over 30% in size
# Method in brief: as §1
# [14] = Quantitative High-Throughput drug screen in 47 multiple myeloma cell lines against the NCATS MIPE library collection: RPMI8226_ATCC cell viability assay (AID 1919871); further: nearly all actives have a fitted effect of over 30% in size
# Method in brief: as §1
# [15] = Quantitative High-Throughput drug screen in 47 multiple myeloma cell lines against the NCATS MIPE library collection: OPM2_DSMZ cell viability assay (AID 1919872); further: nearly all actives have a fitted effect of over 30% in size
# Method in brief: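 We plated 500 myeloma cells per well, pinned in MIPE 4.0 compounds, and incubated for 48 hours at 37C. ATP was then quantified with CellTiter-Glo, with DMSO and media-only wells defining 100% and 0%.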
# [16] = Quantitative High-Throughput drug screen in 47 multiple myeloma cell lines against the NCATS MIPE library collection: KMS11_JCRBsus cell viability assay (AID 1919873); further: nearly all actives have a fitted effect of over 50% in size
# Method in brief: as §1
# [17] = Quantitative High-Throughput drug screen in 47 multiple myeloma cell lines against the NCATS MIPE library collection: KMS28BM_JCRB cell viability assay (AID 1919874); further: nearly all actives have a fitted effect of over 35% in size
# Method in brief: as §1
# [18] = qHTS drug screen for cell cycle checkpoint inhibitors in PARPi-resistant BRCA-mutant ovarian cancer cell lines. (AID 1963452; calls by dose curve); conditions: PEO1/OlaR viability, CellTiter-Glo luminescence, 96 h; for Z-AUC: stronger effect = lower value
# Method in brief: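 PEO1, PEO4 and PEO1/OlaR ovarian cancer cells, 600 per well, exposed 96 h at 37C to a dilution series. Viability read by CellTiter-Glo luminescence, normalized to DMSO and empty wells; activity summarized as Z-AUC.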
# [19] = qHTS for identification of novel therapeutic agents for treatment of microphthalmiaassociated transcription factor (MiT) renal cell carcinoma (RCC) (AID 1963991; calls by dose curve;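 on z-score: curves scaled with 100% = DMSO viability and 0% = empty wells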); conditions: CellTiter-Glo, 48 h; for Potency: active = Z-AUC below -0.8 in all three lines; for z-score: stronger effect = lower value
# Method in brief: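 UOK109/UOK124/UOK145 (TFE3 fusions, three partners); 500 cells/well; MIPE v4.0, 1912 cpds, 11 conc.; 48 h, 37 C; CellTiter-Glo, 15 min RT; lum. Norm.: DMSO 100%, empty 0%.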
# [20] = measured here: PEO1 parental Z-AUC
# [21] = TFE3-RCC UOK109 viability, measured here: UOK109 Z-AUC
# [22] = TFE3-RCC viability, measured here: UOK124 Z-AUC
# [23] = TFE3-RCC viability, measured here: UOK145 Z-AUC
# Potency means the concentration at half of the fitted maximal effect.
structure (smiles),measurement,setting,value
Nc1ccccc1NC(=O)c1ccc(CNc2nccc(-c3cccnc3)n2)cc1,Potency,[1],1180 nM (active)
same,Potency,[2],935 nM (active)
same,Potency,[3],526 nM (active)
same,Potency,[4],833 nM (active)
same,Potency,[5],264 nM (active)
same,Potency,[6],1660 nM (active)
same,Potency,[7],1660 nM (active)
same,Potency,[8],2640 nM (active)
same,Potency,[9],1180 nM (active)
same,Potency,[10],469 nM (active)
same,Potency,[11],833 nM (active)
same,Potency,[12],1320 nM (active)
same,Potency,[13],2350 nM (active)
same,Potency,[14],2640 nM (active)
same,Potency,[15],2640 nM (active)
same,Potency,[16],662 nM (active)
same,Potency,[17],833 nM (active)
same,Z-AUC,[18],-0.45 (inactive)
same,Z-AUC,[18]; [20],-0.821
same,Z-AUC,[18]; measured here: PEO4 Z-AUC,-0.657
Cc1cc(C(=O)N2CCN(c3cccc(Cl)c3)CC2)n(-c2ccccc2)n1,Potency,[1],132 nM (active)
same,Potency,[2],1050 nM (active)
same,Potency,[3],59 nM (active)
same,Potency,[4],187 nM (active)
same,Potency,[5],5260 nM (active)
same,Potency,[6],296 nM (active)
same,Potency,[7],20900 nM (active)
same,Potency,[8],118 nM (active)
same,Potency,[9],93.5 nM (active)
same,Potency,[10],1320 nM (active)
same,Potency,[11],833 nM (active)
same,Potency,[12],3720 nM (active)
same,Potency,[13],9350 nM (active)
same,Potency,[14],5900 nM (active)
same,Potency,[15],5900 nM (active)
same,Potency,[16],148 nM (active)
same,Potency,[17],132 nM (active)
same,Z-AUC,[18],-1.51 (inactive)
same,Z-AUC,[18]; [20],-1.82
same,Z-AUC,[18]; measured here: PEO4 Z-AUC,-1.79
O=C(Nc1cn[nH]c1-c1nc2ccc(CN3CCOCC3)cc2[nH]1)NC1CC1,Potency,[1],2640 nM (active)
same,Potency,[2],418 nM (active)
same,Potency,[3],332 nM (active)
same,Potency,[4],4180 nM (active)
same,Potency,[5],1660 nM (active)
same,Potency,[6],10500 nM (active)
same,Potency,[7],2350 nM (active)
same,Potency,[8],743 nM (active)
same,Potency,[9],148 nM (active)
same,Potency,[10],2960 nM (active)
same,Potency,[12],935 nM (active)
same,Potency,[13],2640 nM (active)
same,Potency,[14],10500 nM (active)
same,Potency,[15],4690 nM (active)
same,Potency,[16],1320 nM (active)
same,Potency,[17],1050 nM (active)
same,Potency,[18],871 nM (active)
same,Z-AUC,[18]; [20],-1.15
same,Z-AUC,[18]; measured here: PEO4 Z-AUC,-1.9
Cc1ccc(C(N)=O)cc1Nc1nccc(-c2cn(C(C)C)c3cnccc23)n1,Potency,[1],2640 nM (active)
same,Potency,[2],6620 nM (active)
same,Potency,[3],935 nM (active)
same,Potency,[4],7430 nM (active)
same,Potency,[5],7430 nM (active)
same,Potency,[6],16600 nM (active)
same,Potency,[7],8330 nM (active)
same,Potency,[8],2640 nM (active)
same,Potency,[9],3720 nM (active)
same,Potency,[10],2350 nM (active)
same,Potency,[11],6620 nM (active)
same,Potency,[12],3720 nM (active)
same,Potency,[14],16600 nM (active)
same,Potency,[15],14800 nM (active)
same,Potency,[16],4690 nM (active)
same,Potency,[17],5900 nM (active)
same,Z-AUC,[18],-1.23 (inactive)
same,Z-AUC,[18]; [20],-1.45
same,Z-AUC,[18]; measured here: PEO4 Z-AUC,-1.25
CNC(=O)c1c(F)cccc1Nc1nc(Nc2cc3c(cc2OC)CCN3C(=O)CN(C)C)nc2[nH]ccc12,Potency,[1],inactive
same,Potency,[2],8330 nM (active)
same,Potency,[3],105 nM (active)
same,Potency,[4],1660 nM (active)
same,Potency,[5],7430 nM (active)
same,Potency,[6],10500 nM (active)
same,Potency,[7],3320 nM (active)
same,Potency,[8],2350 nM (active)
same,Potency,[9],2350 nM (active)
same,Potency,[10],105 nM (active)
same,Potency,[11],93.5 nM (active)
same,Potency,[12],2640 nM (active)
same,Potency,[14],2350 nM (active)
same,Potency,[16],66.2 nM (active)
same,Potency,[17],118 nM (active)
same,Z-AUC,[18],-0.375 (inactive)
same,Z-AUC,[18]; [20],-0.266
same,Z-AUC,[18]; measured here: PEO4 Z-AUC,-0.708
O=C(c1ccc(Nc2nccc(-c3cc4ccccc4s3)n2)cc1)N1CCC(N2CCCC2)CC1,Potency,[1],1480 nM (active)
same,Potency,[2],11800 nM (active)
same,Potency,[3],2350 nM (active)
same,Potency,[4],8330 nM (active)
same,Potency,[5],5260 nM (active)
same,Potency,[6],23500 nM (active)
same,Potency,[7],14800 nM (active)
same,Potency,[8],1870 nM (active)
same,Potency,[9],4690 nM (active)
same,Potency,[10],3320 nM (active)
same,Potency,[11],6620 nM (active)
same,Potency,[12],7430 nM (active)
same,Potency,[13],1870 nM (active)
same,Potency,[14],20900 nM (active)
same,Potency,[15],20900 nM (active)
same,Potency,[16],5900 nM (active)
same,Potency,[17],9350 nM (active)
same,Z-AUC,[18],0.507 (inactive)
same,Z-AUC,[18]; [20],0.645
same,Z-AUC,[18]; measured here: PEO4 Z-AUC,0.0416
COc1ccc(-c2cc3c(C)nc(N)nc3n(C3CCC(OCCO)CC3)c2=O)cn1 (stereo not drawn),Potency,[1],10.5 nM (active)
same,Potency,[2],74.3 nM (active)
same,Potency,[3],118 nM (active)
same,Potency,[4],83.3 nM (active)
same,Potency,[5],46.9 nM (active)
same,Potency,[6],13.2 nM (active)
same,Potency,[7],264 nM (active)
same,Potency,[8],66.2 nM (active)
same,Potency,[9],18.7 nM (active)
same,Potency,[10],1 nM (active)
same,Potency,[11],52.6 nM (active)
same,Potency,[12],46.9 nM (active)
same,Potency,[13],264 nM (active)
same,Potency,[14],26.4 nM (active)
same,Potency,[15],66.2 nM (active)
same,Potency,[16],7.4 nM (active)
same,Potency,[17],59 nM (active)
same,Potency,[18],490 nM (active)
same,Z-AUC,[18]; [20],-1.22
same,Z-AUC,[18]; measured here: PEO4 Z-AUC,-1.44
same,Potency,[19]; TFE3-RCC UOK109 viability,11.8 nM (active)
same,z-score,[19]; [21],-2.89
same,z-score,[19]; [22],-1.31
same,z-score,[19]; [23],-2.61
CCN1CCN(CC(=O)Nc2ccc(-c3cccc4c(=O)cc(N5CCOCC5)oc34)c3sc4ccccc4c23)CC1,Potency,[1],33.2 nM (active)
same,Potency,[2],2090 nM (active)
same,Potency,[3],46.9 nM (active)
same,Potency,[4],1050 nM (active)
same,Potency,[5],264 nM (active)
same,Potency,[6],7430 nM (active)
same,Potency,[7],18700 nM (active)
same,Potency,[8],2350 nM (active)
same,Potency,[9],935 nM (active)
same,Potency,[11],187 nM (active)
same,Potency,[12],833 nM (active)
same,Potency,[13],1480 nM (active)
same,Potency,[14],1870 nM (active)
same,Potency,[15],3720 nM (active)
same,Potency,[16],332 nM (active)
same,Potency,[17],4690 nM (active)
same,Z-AUC,[18],-1.21 (inactive)
same,Z-AUC,[18]; [20],-0.89
same,Z-AUC,[18]; measured here: PEO4 Z-AUC,-0.929
same,Potency,[19]; TFE3-RCC UOK109 viability,2640 nM (active)
same,z-score,[19]; [21],-2
same,z-score,[19]; [22],-1.8
same,z-score,[19]; [23],-2.12
